Hit rate of the full screen: of about 69,000 compounds, about 8,600 (12%) showed an effect of 50% or more. For the sample, strong results were picked, then their nearest neighbours and some compounds at random.

The assay concerns Plasmodium berghei. The experiment in a line: Screen against P. berghei liver stage (PbLuc), transformed with Luciferase, at 10uM. The settings on record: tested at 10 uM. The format is functional, HepG2.
Consider `OCCN(Cc1ccncc1)CC1(c2ccc(Cl)cc2)CC1`, for which the INHIBITION is reported as 46.2%.

For the molecule `CNC(=O)C1CN(C(C)C)CCN1c1nc(C)cc(C)n1` (centres undefined), the INHIBITION stood at 3.48%. On to `O=C(Nc1cc(F)ccc1OCC1CCCO1)N1CCCC1` (centres undefined), for which the INHIBITION turned out to be 17.8%. For `CNC(=O)c1ccc(C2CN(C(=O)c3cncs3)CCO2)nc1` (centres undefined) the value was 50%. For `Cc1c2ncn(CC(=O)NC(C)C)c(=O)c2nn1C` the value was 48.5%; for `Cc1cc(C(=O)N2CCCN(Cc3cnn(C)c3)CC2)no1`, 27.335%; for `Cc1cnc(CN(Cc2ccccc2)CC2CCOCC2)cn1`, 14.2%.

Take `CCCn1cc(C(=O)NCCC(=O)NC2CCCCC2)c(C)n1`: the INHIBITION is -5.12%. Take `CS(=O)(=O)N1CC[C@]2(C[C@@H](Oc3ccccn3)CO2)C1`: the INHIBITION is 29%.

Regarding `CC1COCCN1Cc1nc(-c2ccc(F)cc2)no1` (centres undefined), the INHIBITION is on record as -0.113%. Then `COCc1cccc(S(=O)(=O)N2CCSCC2)c1`, with 40%; and `Cc1cccc(NC(=O)[C@@H]2CCCN2Cc2ccc(C#N)cc2F)n1`, with 25.2%; and `OCC1CCCN1c1cc(NCc2ccccn2)ncn1` (centres undefined), with -41.6%.

Consider `CC(NC(=O)C1CCCC1)c1nncn1C(C)C` (centres undefined), for which the INHIBITION is listed as 52.2%. With `CN(C)CC1CN(Cc2coc(-c3ccccc3)n2)CCO1` (centres undefined), the INHIBITION amounted to -3.2%. Then `Cc1cnc2n(c1=O)C(CC(=O)NCc1cccs1)CS2` (centres undefined), with 6.09%. For `CC(C)(C)CN1CC(COc2ccccc2)Oc2ccncc2S1(=O)=O` (centres undefined) the value was 59.3%; for `Cc1ccc(-c2nc(CNC3CCc4ncnn4C3)cs2)cc1` (centres undefined), 47.55%; for `CSCC1CCN(C(=O)Cn2ncc(N3CCCCC3)cc2=O)CC1`, 40.7%.

As for `CCC(Nc1cccc(OC)c1)C(=O)NCc1ccc2[nH]c(=O)[nH]c2c1` (centres undefined), the INHIBITION worked out at -0.27%. Then `CC(=O)Nc1cc2c(cc1C)OCO2`, with 19.3%. Then `COCCN1CCN(Cc2ccc(F)c(C)c2)[C@H]2CS(=O)(=O)C[C@H]21`, with 28.5%; and `CC1(C)CN(C(=O)c2ncc(F)cc2F)CCC1(O)CN1CCOCC1` (centres undefined), with 76.3%. Then `Fc1cnc(N2CCO[C@H]3[C@H](OCC4CCOCC4)CC[C@@H]32)nc1`, with 38.5%; and `Clc1ccc(C(CNCc2cccnc2)n2cccn2)cc1` (centres undefined), with -4.56%; and `Cc1c(Cl)c(C(=O)NC(C)CN2CCOCC2)nn1C` (centres undefined), with 54.9%.

For `CCN(CC)Cc1nc2c(o1)CN(C(=O)c1ccc3[nH]ccc3c1)C2`, the INHIBITION is given as 0.804%. Then `Cc1ccc(NC2CCN(C(=O)CCCc3cccs3)CC2)nn1`, with -3.7%; and `CN1C(=O)CC(c2cnn(C)c2)C12CCN(C(=O)c1ccno1)CC2` (centres undefined), with 14.8%; and `CCc1c(C)sc2nc3n(CCN4CCCCC4)nc(SC)n3c(=O)c12`, with 35.1%. With `Cc1n[nH]c2c1C(c1ccc(Br)cc1)SCC(=O)N2` (centres undefined), the INHIBITION was 61.8%. Then `O=C(c1ccsc1)N1C[C@@H]2OCCN(CCN3CCCC3)[C@@H]2C1`, with 82.3%.

`CN(C)CCN1CCCC12CCN(C(=O)c1cccnc1)CC2`: the INHIBITION is 11.6%.

Regarding `O=C(c1cnc(O)cc1O)N1CCCC(CCc2ccccc2F)C1` (centres undefined), the INHIBITION is 15.8%. For `Cc1ccc(-c2nc(CN(Cc3cccs3)C3CCS(=O)(=O)C3)cs2)o1` (centres undefined), the INHIBITION is 87.6%. Then `Cc1c(C(C)NC(=O)Nc2ccc(F)cc2F)cnn1C` (centres undefined), with 44.3%.

For `COCC(=O)NC(C)Cc1cccc(Br)c1` (centres undefined), the INHIBITION is on record as 14.7%. Then `O=C(Nc1c(N2CCCC2)cccc1N1CCCC1)c1cnccn1`, with 48%; and `COCCNC(=O)Cc1cnc(-n2cccc2)s1`, with 41.1%. Then `O=C(CSc1nc2c(cnn2CCO)c(=O)[nH]1)NC1CCCCC1`, with 39.2%; and `c1cnc(N2CCOC3(CCCN(c4cnccn4)C3)C2)nc1` (centres undefined), with -13.7%. Then `O=C(Nc1ccccc1CCO)c1cccc(CN2CC[C@H](O)C2)c1`, with 23.9%; and `Cc1oc(C(=O)Nc2cccc(Cl)c2C)cc1S(N)(=O)=O`, with -74.6%; and `O=C(c1ccsc1)N1CCc2nnc(COc3cncnc3)n2CC1`, with 53.9%.

With `Cc1nc(CN2CC[C@H]3[C@H]2CCN3c2nncs2)cs1`, the INHIBITION is reported as 40.8%. Regarding `CC(c1ccccc1Cl)N(C(=O)CSCC(N)=O)C1CC1` (centres undefined), the INHIBITION is given as 30.4%. For `Cc1cc2c(=O)n3c(nc2s1)CCN(Cc1cnc(C(C)C)nc1)CC3` the value was 43.7%; for `O=C(C1COCCO1)N1CCN(CC(F)(F)F)c2ccccc21` (centres undefined), -8.22%; for `CC(=O)N1CCC2(CCN(C(=O)c3ccc(Cl)c(C(F)(F)F)c3)C2)C1` (centres undefined), 50.9%. Turning to `Cc1n[nH]c(C)c1CCC(=O)N(C)Cc1cn[nH]c1-c1ccc(F)cc1`, the INHIBITION was determined as 11.8%. Then `Cc1ncoc1C(=O)N1CCCC(c2ccc3c(N)nn(C)c3n2)C1` (centres undefined), with 5.2%. Turning to `Cc1nc(N2CCCC2)ncc1C(=O)Nc1ccc(Br)cc1`, the INHIBITION is on record as -10.2%. Then `COc1ncc(-c2nccn2-c2ccccc2CN2CCOCC2)cn1`, with 32.3%; and `O=C(O)CN(C(=O)c1ccccc1)[C@H]1C[C@H]2CCOC[C@H]2C1`, with -6.53%. For `Cc1ccn(CC(=O)NCCCOc2ccccc2F)c(=O)c1` the value was 10.9%. Then `O=C(NCc1cccs1)[C@@H]1CC[C@@H]2[C@@H](CCN2CC2CCC2)O1`, with 30.3%. In the case of `CC(=O)NCc1noc2c1CN(CCN1CCCC1)CC2`, the INHIBITION is given as 39.3%. Then `Cc1cc(C)nc(N2CCC(C(=O)Nc3ccc(C(C)C)cc3)CC2)n1`, with 20.2%; and `Cc1cc(C(=O)N2CCOCC2c2nc(C)c[nH]2)nc(O)n1` (centres undefined), with 27.75%; and `C[S+]([O-])CCNC(=O)N1CCSC2(CCCCC2)C1` (centres undefined), with 25.4%.

For `CN(C)CCn1c2c(ccc1=O)CCN(Cc1ccncc1)CC2`, the INHIBITION is listed as -7.24%. `Cc1cnc(N2C[C@H]3CCCC(N(C)Cc4ccccn4)[C@H]3C2)nc1` (some centres undefined): the INHIBITION was 55.7%. Then `Cn1cncc1-c1nnc([C@H]2CCN(Cc3ccc(F)c(F)c3)C2)o1`, with 11.4%; and `O=C(c1ccc[nH]1)N1CCCC1c1nc(-c2ccccc2)n[nH]1` (centres undefined), with -1.76%. Then `COc1c(C2CCCN2Cc2nnc(C3CC3)n2C)c(C)nn1C` (centres undefined), with 5.94%. Then `Cc1ccc(Br)cc1S(=O)(=O)NCCc1nnc[nH]1`, with 23.5%; and `Cc1ccc(S(=O)(=O)N2C[C@H]3C[C@H](NC(=O)c4cscn4)[C@H]3C2)cc1`, with 25.6%; and `Cc1ccc2c(c1)c(CNC(=O)C1CC(=O)N(CCN(C)C)C1)nn2C` (centres undefined), with 82.4%. For `COc1cccc(S(=O)(=O)CCNC2CCc3ncnn3C2)c1` (centres undefined), the INHIBITION is listed as 41.2%.
